Data on 133 sequences can be found in PubChem BioAssay AID1159506 (National Center for Advancing Translational Sciences (NCATS), 2015).

Whole data set: some 59,000 sequences, median the read-out near -0.00055, cut for the lowest 2% near -2. Many of the other results were omitted from the sample, so the lowest values are more common in it than they were.

The assay in a line: Identification of proteins required for the processing of the EWS-FLI1 nascent transcript.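 Note: robust z of luciferase light less the median z of siRNAs with the same seed.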 Conditions: TC32 Ewing sarcoma NR0B1-luc vs CMV-luc (EWS-FLI1 target promoter against control promoter), 48 h; screened at 20 nM (by protocol). A digest of the protocol:
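Parallel TC32-NR0B1-luc and TC32-CMV-luc reverse transfections with 20 nM siRNA in RPMI-1640/10% FBS, luciferase measured 48 h later. Seed-adjusted z-scores from normalized, z-score-MAD transformed data; AllStars negative and siGL4 controls on each plate.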
For UGUCUUCUAAGUAGAGCCU against VIPR2, the seed-corrected z-score is -2.47.
Turning to AAGGUAAACAUGUUCUCGC against TARSL2, the seed-corrected z-score was 0.287.
The result for UAUAUGACACCUGCUGUGG against NGFR reads -1.33; that for UUGUAUGAUUUUGCAAUUG against LINC01014, -0.168; that for AGCUGUUCAAUGUCAAAGC against INMT, -4.2.
For UACGUUCUGAAUCAAGAAG against DENND5A, the seed-corrected z-score turned out to be -0.28.
To UAAGUUGCACUUUCCAUUC against ZNF266 belongs -3.46; to UCAUCUACGAUAUUCAUGA against ADAMTS14, -0.269.
UUGAGUCCAAUGUCCACUC against TBC1D9B showed a seed-corrected z-score of -0.454.
UCUGCUUGUAGUGAAAGUC against DUSP9: the seed-corrected z-score was -3.42.
AUAGAUUAACCAUGUUUCC against KCNN3 registered a seed-corrected z-score of -0.34.
In the case of GACAUGGCAGUGAGCUUCC against CBX2, the seed-corrected z-score amounted to -0.4.
The sequence UUCUAUCAAAUAUCCUUUG against LOC400940 came in with a seed-corrected z-score of -0.132.
Take UAUUUCUCGAUUAUCUUCA against ICA1L: the seed-corrected z-score was -1.21.
As to UCCAUGACGAAGCUGUUCU against SUV39H1, the seed-corrected z-score is 0.0817.
Consider UUACCUGCAGAAACCUUCU against MUC1, for which the seed-corrected z-score was -2.32.
Consider UAUGUUGUGCGGCUCUCCC against SOX15, for which the seed-corrected z-score was -2.31.
As to UGUCAUUUUUCUUCGGUUC against PWP2, the seed-corrected z-score amounted to 0.885.
As to AUUUUGAACAUGUUUGCUG against NAPA, the seed-corrected z-score amounted to 0.31.
As to AGUUUAUACAUUCUUUUCC against SPTLC1, the seed-corrected z-score turned out to be -0.145.
As to UUCUGAUUCCCAAACAGUG against COMMD8, the seed-corrected z-score is -1.88.
Take ACGGUUUUUACAUCGAUUC against PTPRO: the seed-corrected z-score is 0.657.
AUUACUUCGAGACUUGCUG against LCLAT1: the seed-corrected z-score worked out at -0.482.
As to AAAGGGAUGCUCCAAGCGC against NME3, the seed-corrected z-score is 0.482.
As to AUCUGCAUAAUCCUUGUUG against COG2, the seed-corrected z-score is -2.77.
To UUUGCCUAGACUAUGCUUG against PPARGC1B belongs -1.6.
UUCGAUGAAGAAACUCUGC against DOCK11: the seed-corrected z-score was 0.27.
UGAGAGUUGAGCCUUAUCA against OR8B8 returned a seed-corrected z-score of -2.36.
The sequence UCAUAGUCCAGGGUAAGGC against LRP4 came in with a seed-corrected z-score of -1.11.
UUAUUAGAGAGAAAAGCAC against PRAC1 displayed a seed-corrected z-score of 0.7.
In turn, UUCAGCAUCACGAACAUCC against SRSF10 showed a seed-corrected z-score of -1.61.
UCAUAGUUGAGCAAGGUGG against AOC3: the seed-corrected z-score is -0.116.
Sequence UCGUUUCAAAGGGCUGUGG against SAMD4A yielded a seed-corrected z-score of -2.94.
To UAUCUUAUUUCAUCGUUUC against PTGS1 belongs -0.545; to UCAUCGCCUAUGUCGAUGC against ABCC11, 0.255.
The result for UCUGCGAUCAGUACCACUG against RBBP4 reads 0.278; that for UUUAAGGCAUCAUCUAGAC against DHFR, -0.615.
UGGGUUGUAGAGAUCUACC against AKAP4 gave a seed-corrected z-score of 0.156.
To UUUGCAGGUAGAAUUAAGG against B3GALT5-AS1 belongs -2.65.
UUCCAGAAAAAGCCGCACG against PLD6 returned a seed-corrected z-score of -0.608.
As to AAAGACACCGUAGCUGAGG against MFNG, the seed-corrected z-score amounted to -0.181.
To UAAGCACGAACAGUUAUAG against USP47 belongs 0.264; to UUCGAUUCCAAGCCUUACG against CCDC113, 0.591; to UAGUUGAGAAGGUCGAAGU against SF3B5, -2.5.
In turn, UACUGUCGAACUUUGCCUG against HEPH yielded a seed-corrected z-score of -1.6.
ACUGGAACAAGAACCGUCC against PDIA5 displayed a seed-corrected z-score of 0.508.
Turning to AAACUACCCAAUUGUAAUC against OR9A4, the seed-corrected z-score is 0.66.
Take UAUAUCAUCAAGCGUAACC against TCF20: the seed-corrected z-score was -1.21.
For UUUAUUCCCAAAGGCUCUG against PTGER1, the seed-corrected z-score is -0.569.
Regarding UUCACGACGAUGAUUCCCU against DYNLRB1, the seed-corrected z-score was -0.1.
The sequence UCUUGCUCUAGUGUCCUGG against DNAJC17 displayed a seed-corrected z-score of -2.46.
To AGAUUGUUAAGCAGCGUGU against C7orf43 belongs 0.291.
In the case of AUCGAUCUAGUUUAAUUCC against DGKE, the seed-corrected z-score is -0.537.
UCACCUACUUCGAUCUUCC against MECOM registered a seed-corrected z-score of -0.295.
In turn, UGUAAUUAUACCAAUGUAG against EEF1B2P5 displayed a seed-corrected z-score of -2.11.
The result for UUCGCUUCCAGUUCACCUC against MBOAT1 reads 0.704.
Regarding UAUCCUUCAACCAUUCUGG against DYX1C1, the seed-corrected z-score is 0.0057.
Sequence UGUAUAACCUGGCUCUCUG against FAM45BP returned a seed-corrected z-score of -0.888.
In the case of AGAGCACUGAGUAGAAUGC against MFSD9, the seed-corrected z-score was found to be -1.44.
AGUUUAGCUAUGACAAUGG against C2orf66: the seed-corrected z-score is 0.917.
Regarding UAAUAUGAUGUCUUCAACC against GABRQ, the seed-corrected z-score is 0.559.
Sequence UUUAUUUAGGGAGCUCCAG against ETHE1 displayed a seed-corrected z-score of 0.835.
AUACAUCCGAUUAAGAGGC against SERINC5 showed a seed-corrected z-score of -2.74.
The sequence UUCUGAAUCAAAGUUGUUC against CBLN1 came in with a seed-corrected z-score of 0.758.
For UAAAGGCAUAGUUUCCCUG against RGS7BP, the seed-corrected z-score is -2.71.
In the case of UUAAGUUGAUCUGUACUGC against FAM117B, the seed-corrected z-score turned out to be -0.0872.
The result for UUCUGUCCCAUAAAUAGAG against TMEM207 reads -0.0552; that for AUUUCUUUCAUAGUCACCG against RASL11B, -0.122.
UGUAUUUGAAGACUUUCCC against ZNF485 came in with a seed-corrected z-score of 0.182.
To UCAGCUAACUCUGUCUCUG against SNX19P3 belongs -0.302; to AUCGAUGAUAGCCUGCUCG against ANXA8L1, -2.86.
The result for UAUGGUGUAAGUUUUCGGG against FARSB reads 0.451.
For UUGUUGGACAAGUCGAUGG against LRRC57, the seed-corrected z-score was 0.339.
Regarding UCCAAAUUUGAGUACAUCC against SNIP1, the seed-corrected z-score amounted to 0.505.
Sequence UAGGGUCAUCGAGAGGUUC against MAML3 registered a seed-corrected z-score of -2.49.
For the sequence AAACCAAGUAGCUUGAUGU against LOC647275, the seed-corrected z-score was 0.229.
To UUCGCAUUUGUAUUCGACC against GNB4 belongs 0.0257.
In turn, UUAGCUAGAGUUUUCAACC against MLLT11 showed a seed-corrected z-score of 0.312.
For the sequence AUACCGAAAACCUUCGCCC against ABCA3, the seed-corrected z-score was 0.623.
For the sequence UUCGGUAAGACAUCAGUGG against STAG2, the seed-corrected z-score is 0.75.
UCCAUUUCAGGAGCUACGC against OTULIN had a seed-corrected z-score of -2.32.
To UCACUGAUUCUAGAUGAUG against SPIN3 belongs -0.422; to UUGGUAUUGAUCGUUUAUG against DCUN1D1, 1.03.
Sequence AUACUUGCAGGUGUCAUUG against CD300A yielded a seed-corrected z-score of -0.484.
For UAUCUUCUAAUGCAAUCCU against RTP2, the seed-corrected z-score was 0.814.
With AAAUCAACCAAUUAAAGUC against LOC403323, the seed-corrected z-score was 1.01.
To UCAGUAAUCAGCUUGAAUU against RPS3A belongs 2.45; to UUGGGUAAAAUGUCCACUC against SPATS1, -2.28.
As to UCUUGUCGAAAAGCUCACC against KIAA1161, the seed-corrected z-score was 0.789.
Regarding UGUCUUCUAAAGUAAGUGG against ZNF77, the seed-corrected z-score is -2.26.
As for CAAGUGGAUCGAGCUUGCG against RPL29P12, the seed-corrected z-score turned out to be 0.225.
Sequence UAUCAUCCAAAACUGUAUC against ASNSD1 registered a seed-corrected z-score of 0.0108.
The result for UCAGUAGCAACUGCCCUUU against MGAT4EP reads -2.02.
UUGCUGAACAGAUCAGUCC against ELF5: the seed-corrected z-score was found to be -0.256.
With UAGCUGUGAACAGUACCCG against MPL, the seed-corrected z-score is -2.07.
Sequence UGCUUGCUCGCAAAAGUCC against TSHZ1 had a seed-corrected z-score of 0.387.
The sequence UACUUCUAUGUAGAGGUCC against AKIP1 showed a seed-corrected z-score of -0.138.
To UAAGAUGAUCGUGAACUUG against RPL39L belongs 0.982; to UUCCUUCCAGGACAUGAGC against MIR503HG, -2.21; to UACGUUUUCAGAGUAUCAC against PDCD10, 0.491.
To UUUUUGGGUUGUGCGAUGG against CLDN8 belongs -0.531; to UGUUUUACAAGCAAUGUCC against TEX19, -2.08; to UGACGUGAUAGCUUGAACC against EXPH5, 0.908.
UAAGCGGUUCAUGCUGUGG against CPA5 gave a seed-corrected z-score of -0.872.
As for AUAGAAGUCAACCUCAUUC against CASQ2, the seed-corrected z-score was 0.181.
To AACUCUAUUCAUGAGCUCG against ANGPTL5 belongs 0.0468.
With UAGAGCACAGGAUAGAACC against RAP1GAP, the seed-corrected z-score stood at 0.295.
UAAUGUACUCGUCACACCU against BICD2 returned a seed-corrected z-score of -2.89.
As to UGAUUGCAGAUGAUGAUCC against VHLL, the seed-corrected z-score is -0.39.
In turn, UAAGCAGUAGAGUUAGUUC against LINC01249 displayed a seed-corrected z-score of 0.231.
For UUAGCUUCAACGGUGUUAC against E2F8, the seed-corrected z-score was -1.58.
The sequence AAUAGUUAUUUUGUUGAGC against C6orf52 came in with a seed-corrected z-score of -0.622.
The result for UCAGUGGAAGGAAUCCUCA against OR13C8 reads 1.06; that for AAUCCCAAAACCUUCUCGC against TPRG1L, -2.07; that for AUAGAAUCUAGGGAAAUAG against HBD, 1.15.
To UCUCCGAUGAGAGCUUUGG against GNS belongs -0.354; to UAAAGACUACAAGCACAGC against OR51B5, -2.14.
The result for UUGGCGUUCAUAAGCCGCC against PTRH1 reads 0.961.
In turn, UCAUUGAUCUAAAACGACC against PPFIA1 yielded a seed-corrected z-score of 0.863.
UGCUUGACAACUGGCCACC against RPL18AP4 had a seed-corrected z-score of -0.411.
UUUGUGGUUAUUCUUUUAU against CDC42EP2 showed a seed-corrected z-score of -0.0752.
As to UUUAUGCUGAGUCCCAUAG against APBB1IP, the seed-corrected z-score was -2.98.
The sequence UGAGUUCUGAUCGCAGUUC against MCC registered a seed-corrected z-score of -0.00975.
The result for AUAGUGACCACCCUCAAUC against SPTA1 reads 0.293; that for UCAUUAGUAAUAUCGUCGG against HSP90AA1, -0.64; that for UUCUUGAACUGUCUAAACC against CERKL, 0.919.
The sequence AUCUCUUUUAUCAGGGUUG against VEGFB gave a seed-corrected z-score of -2.11.
To UGUACAAGAAGUCAUAAGC against DSE belongs -0.289.
As to UACGUUAGUUUUGACACGC against RALY, the seed-corrected z-score is -0.653.
In the case of UUUGCUCCCUUCACUCUGC against DVL1, the seed-corrected z-score is 0.689.
In turn, UGUGGUUCCAAGGCACGUC against CCER2 returned a seed-corrected z-score of -2.12.
In the case of UGCUUAACCACAGAAGCUG against ADSL, the seed-corrected z-score was -0.731.
The result for AAUGCUAUAAAAUCCGUGG against C11orf95 reads 0.671.
